Test results from PubChem BioAssay (NCATS).
Results filed as inconclusive are left out. Activity calls are given as the source filed them. Unless noted, the call rests on the fitted dose curve; in most records, active means well fitted curve in the direction sought with a large enough effect; inconclusive means small, poorly fitted or top-dose-only effect, or another doubt; inactive means no such curve, though single readings can be large; an effect the other way counts as inactive or inconclusive.

Columns and labels:
[1] = AP1 Signaling Pathway (AID 357; active means well fitted curve in either direction with a large enough effect, not every such curve was filed as active;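 further: ME-180 reporter cells stimulated with EGF at its EC50 level; on the % scale 0 is the no-effect control and ±100 the full control effect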); details: ME-180 AP-1-bla reporter, EGF-induced, beta-lactamase ratio, 5 h; at 7.69 µM (top of the series) unless noted
In short: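 Cells are seeded overnight, exposed to compound titrations and an EC50 level of EGF for 5 hours at 37 °C, then loaded with CCF4 dye for 2.5 hours. Beta-lactamase activity under the AP-1 element is read as a blue/green ratio.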

[2] = biological target: Cytochrome P450 1A2 (Homo sapiens) (UniProt P05177); experiment: p450-cyp1a2 (AID 410; calls by dose curve;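 further: -100% = full effect of reference inhibitor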)
In short: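 Luminescent readout of luciferin formed from Luciferin-ME by human CYP1A2; data normalized against complete inhibition by 57 uM furafylline. Enzyme 20nM, substrate 100uM at Km, 100mM KPO4 buffer, 60 min reaction at room temperature.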

[3] = NFAT Signaling Pathway (AID 444; active means well fitted curve in either direction with a large enough effect, not every such curve was filed as active;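 further: carbachol stimulus at about its EC50 of 1 µM final; on the % scale 0 is the no-effect control and ±100 the full control effect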); details: Jurkat NFAT-bla M1, carbachol, beta-lactamase ratio, 5 h; at 7.69 µM (top of the series) unless noted
In short: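 Jurkat cells carrying an NFAT-driven β-lactamase reporter and co-transfected muscarinic M1 receptor were treated with compound plus carbachol (1 uM final, an EC50 level) for 5 h at 37 °C. CCF4 loading followed for 1 h at RT; 460/530 nm ratio gave %activity.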

[4] = Stat Signaling Pathway (AID 446; active means well fitted curve in either direction with a large enough effect, not every such curve was filed as active;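 further: ME-180 cervical cancer cells given 40 pM IL-6 alongside compound; SIE-controlled beta-lactamase reporter measured as 460/530 nm FRET emission ratio; on the % scale 0 is the no-effect control and ±100 the full control effect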); details: ME-180 SIE beta-lactamase reporter, IL-6 stimulated, 5 h; at 7.69 µM (top of the series) unless noted
In short: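 ME-180 SIE-bla cells; overnight plating; cpd + IL-6 40 pM, 5 h, 37 C; LiveBLAzer 2.5 h RT; 460/530 nm emission ratio. Normalized to 300 pM IL-6 and 125 nM JAK inhibitor controls.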

[5] = biological target: Glucocorticoid receptor (Homo sapiens) (UniProt P04150); experiment: GR-GFP Redistribution (AID 450;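 active means compounds whose dose series gives a full or clear partial fitted curve of increased nuclear translocation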; further: potency means the concentration at half of the fitted maximal effect); details: U2OS GR-GFP nuclear translocation, laser cytometry, 2 h
[6] = biological target: Glucocorticoid receptor (Homo sapiens) (UniProt P04150); experiment: GR-EFC Redistribution (AID 451; calls by dose curve; further: potency means the concentration at half of the fitted maximal effect); details: CHO-K1 GR-EFC translocation, beta-gal luminescence, 2 h
In short: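 CHO-K1 cells stably expressing nuclear-localized β-gal enzyme acceptor and GR fused C-terminally to the enzyme donor fragment; ligand-driven nuclear translocation restores β-gal by complementation. Compounds titrated up to 46 uM final, 2 h at 37 °C; luminescence read.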

[7] = biological target: Mitogen-activated protein kinase 10 (Mus musculus) (UniProt Q61831); experiment: JNK3 AlphaScreen Assay (AID 530; active means well fitted curve in either direction with a large enough effect, not every such curve was filed as active;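 further: kinase came from lysate of stimulated human HepG2 cells; signal reports phosphorylation of biotinylated GST-cJun 1-79 at Ser73 with 10 µM ATP; on the % scale 0 is the no-effect control and ±100 the full control effect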)
In short: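 Inhibitors reduce antibody binding to phosphorylated biotin-cJun, lowering AlphaScreen luminescence. Lysates from HepG2 cells pre-activated by IL-1beta plus TNF-alpha supplied JNK3; compounds were titrated.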

[8] = biological target: 3',5'-cyclic-AMP phosphodiesterase 4B (Homo sapiens) (UniProt Q07343); experiment: qHTS Assay for Inhibitors of PDE-IV (AID 607; active means well fitted activation curve with a large enough effect in the main read-out, with a control signal flat, not every such curve was filed as active; further: % of control where 0% means no effect)
In short: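 ACTOne HEK293 cells carry a modified cAMP-gated CNG channel and express endogenous PDE4; plated 1000 cells/well, compounds up to 22.9 uM final. Membrane-potential dye fluorescence (ex 535/em 590) was read; parental cells received 10 uM forskolin + 100 uM RO 20-1724.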

[9] = biological target: Guanine nucleotide-binding protein G(i) subunit alpha-1 (Homo sapiens) (UniProt P63096); experiment: qHTS Assay for Inhibitors of RGS12 GoLoco Motif Activity (Green Fluorophore) (AID 879);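 further: 0% = labeled peptide with Gαi1 and full inhibition = labeled peptide alone without protein; negative values mean loss of peptide binding seen as reduced polarization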
In short: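 Fluorescence polarization assay: 50 nM Gαi1 with 10 nM FITC-labeled RGS12 GoLoco peptide in 10 mM Tris pH 7.5, 150 mM NaCl, 0.1 mM GDP, 0.05% NP40, 10 min at room temperature with compound.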

[10] = qHTS Assay for Identification of Small Molecule Agonists for Thrombopoietin (TPO) Signaling Pathway (AID 917); further: on the % scale 0 is the no-effect control and ±100 the full control effect
In short: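 Activators of TPO signaling were sought in murine Ba/F3 cells transfected with the human receptor, using a luciferase gene driven by the Glycoprotein IIb promoter; 24-hr compound exposure at 37 C alongside 26 pM TPO, in IL-3-free medium.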

[11] = biological target: Muscarinic acetylcholine receptor M1 (Rattus norvegicus) (UniProt P08482); experiment: qHTS Assay for Antagonists of Acetylcholine Muscarinic M1 Receptor: Measurement of IP-One Response (AID 944); further: nearly all actives have a fitted effect of over 75% in size
In short: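 M1-CHO (rat), 2000 cells/well, overnight recovery; cpd 10 min; carbachol EC80 (200 nM), 30 min, HEPES buffer + 50 mM LiCl pH 7.4; IP-One HTRF, Ex 337, Em 620/665 nm.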

[12] = biological target: Pyruvate kinase (Leishmania mexicana) (UniProt Q27686); experiment: qHTS Validation Assay for Inhibitors of Leishmania Mexicana Pyruvate Kinase (AID 945);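 further: 0% = DMSO only neutral control wells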
In short: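 Pyruvate kinase activity of E451W LmPYK (0.2 nM) was followed as ATP output after 1 h at room temperature with 0.5 mM PEP and 0.1 mM ADP, detected by PKLight luminescence.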

[13] = biological target: Pyruvate kinase PKM (Homo sapiens) (UniProt P14618); experiment: qHTS Assay for Activators of Human Muscle Pyruvate Kinase (AID 954; active means well fitted curve in the direction sought with a large enough effect, not every such curve was filed as active;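 further: 0% = uninhibited enzyme and -100% = no enzyme or full thiadiazolimine inhibition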)
In short: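 Luminescence from a luciferase ATP-detection/stop reagent reported PKM2 activity. Reactions contained 0.1 nM purified human enzyme, 0.5 mM PEP, 0.1 mM ADP and 7 mM MgCl2 at pH 7.2, run 1 h at RT.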

[14] = biological target: Alpha-galactosidase (Coffea arabica) (UniProt Q42656); experiment: Counterscreen for Glucocerebrosidase Inhibitors: qHTS Assay for Coffee Bean alpha-Galactosidase at pH 4.5 (AID 957);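 further: plate controls were enzyme alone for no effect and no enzyme for full effect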
In short: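 Coffee bean alpha-galactosidase 2 nM, substrate 4-MU-alpha-Gal 80 uM, pH 4.5 citrate/Tween-20, 20 min RT. Cpd titration 0.7 nM–77 uM. Stop pH 10, fluorescence 365/440 nm; Hill-equation AC50.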

[15] = biological target: Alpha-galactosidase A (Homo sapiens) (UniProt P06280); experiment: Counterscreen for Glucocerebrosidase Inhibitors: qHTS Assay for Human alpha-Galactosidase at pH 4.5 (AID 992); further: 0% is about no effect
In short: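 Enzyme at 2 nM final was combined with compound (0.7 nM to 77 uM) and 80 uM 4-methylumbelliferyl alpha-D-galactopyranoside in 50 mM citric acid, 0.005% Tween-20, pH 4.5. After 20 min at room temperature, fluorescence was read (Ex 365/Em 440 nm); AC50 came from Hill fits.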

[16] = biological target: alpha-glucosidase (Oryza sativa, rice) (UniProt Q653V4); experiment: Counterscreen for Glucocerebrosidase Inhibitors: qHTS Assay for Rice alpha-Glucosidase at pH 5.0 (AID 997);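 further: 0% = full activity with enzyme and -100% = basal without enzyme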
In short: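 Rice alpha-glucosidase (4 nM final) with 400 uM 4-methylumbelliferyl-alpha-D-glucopyranoside in citrate buffer pH 5.0, 20 min at room temperature, stopped at pH 10; fluorescence 365/440 nm, compounds 0.7 nM–77 uM, AC50 from Hill fits.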

[17] = biological target: Alpha-galactosidase (Coffea arabica) (UniProt Q42656); experiment: Counterscreen for Glucocerebrosidase Inhibitors: qHTS Assay for Coffee Bean alpha-Galactosidase at pH 5.9 (AID 998);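 further: plate controls were uninhibited enzyme for no effect and no-enzyme basal signal for full effect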
In short: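 Green coffee bean enzyme (2 nM final) was incubated with compounds (0.7 nM–77 uM) and 4-methylumbelliferyl alpha-D-galactopyranoside (80 uM) in citrate buffer pH 5.9, 20 min at room temperature. High-pH stop; fluorescence 365/440 nm; AC50 from Hill fits.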

[18] = qHTS Assay for Identification of Small Molecule Agonists for Hypoxia Response Element Signaling Pathway (AID 914; active means well fitted activation curve with a large enough effect in the signal ratio, with a control signal flat, not every such curve was filed as active; the % refers to the signal ratio; further: % of control where 0% means no effect); details: ME-180 (cervical carcinoma) HRE-bla reporter, beta-lactamase ratio, CoCl2, 17 h; hits give high values
In short: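 Compounds in a titration series were added to ME-180 reporter cells alongside an EC50 level of CoCl2. After 17 hours, beta-lactamase activity was read as the 460nm/530nm emission ratio of CCF4, giving AC50 values.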

[19] = biological target: Cytochrome P450 3A4 (Homo sapiens) (UniProt P08684); experiment: qHTS Assay for Activators of Cytochrome P450 3A4 (AID 885); further: nearly all actives have a fitted effect of over 65% in size
In short: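 20nM CYP3A4 + 25uM Luciferin-PPXE (=KM), 200mM KPO4; cpd 10 min RT; NADPH regen, 60 min RT; stop w/ detection buffer, 20 min; luminescence. Normalized to 57 uM ketoconazole.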

[20] = qHTS Assay for Identification of Small Molecule Antagonists for NFkB Signaling Pathway (AID 895; active means well fitted inhibition curve with a large enough effect in the signal ratio, with a control signal flat, not every such curve was filed as active; the % refers to the signal ratio; further: on the % scale 0 is the no-effect control and ±100 the full control effect)
In short: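 NFkB-bla ME-180 cervical carcinoma cells with beta-lactamase reporter under NFkB response element; compounds added, then TNF alpha at 10 pM final (EC50), 5 h at 37 C. LiveBLAzer substrate 2 h, room temperature; emission 460/530 nm at 405 nm excitation.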

[21] = biological target: Muscarinic acetylcholine receptor M1 (Rattus norvegicus) (UniProt P08482); experiment: qHTS Assay for Antagonists of Acetylcholine Muscarinic M1 Receptor: Kinetic Measurement of Intracellular Calcium Response (AID 943);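 further: Fluo-4 calcium signal as peak divided by basal fluorescence over 4 min; nearly all actives have a fitted effect of over 75% in size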
In short: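 Rat M1-CHO cells, 2000/well, overnight → Fluo-4 no-wash dye with probenecid, 1 h 37C → compound 10 min, room temp → basal read 6 s → carbachol EC80 (100 nM) → 4 min kinetic read; peak/basal.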

Chain of Pyruvate kinase PKM (Homo sapiens) (P14618 whole entry, looked up): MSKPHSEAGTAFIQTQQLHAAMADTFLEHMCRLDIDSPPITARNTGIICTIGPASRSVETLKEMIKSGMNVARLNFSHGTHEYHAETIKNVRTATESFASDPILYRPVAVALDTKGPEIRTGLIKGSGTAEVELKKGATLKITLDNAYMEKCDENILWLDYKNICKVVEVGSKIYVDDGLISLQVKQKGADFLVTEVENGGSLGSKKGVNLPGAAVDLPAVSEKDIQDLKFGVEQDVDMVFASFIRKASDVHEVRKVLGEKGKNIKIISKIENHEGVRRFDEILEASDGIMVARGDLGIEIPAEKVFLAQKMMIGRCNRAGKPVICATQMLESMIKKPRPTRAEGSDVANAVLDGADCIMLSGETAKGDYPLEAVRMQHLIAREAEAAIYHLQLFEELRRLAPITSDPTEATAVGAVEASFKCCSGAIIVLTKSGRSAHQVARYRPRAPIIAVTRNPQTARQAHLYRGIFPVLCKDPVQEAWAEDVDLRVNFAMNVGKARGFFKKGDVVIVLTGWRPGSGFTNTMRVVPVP
Chain of Alpha-galactosidase A (Homo sapiens) (P06280 whole entry, looked up): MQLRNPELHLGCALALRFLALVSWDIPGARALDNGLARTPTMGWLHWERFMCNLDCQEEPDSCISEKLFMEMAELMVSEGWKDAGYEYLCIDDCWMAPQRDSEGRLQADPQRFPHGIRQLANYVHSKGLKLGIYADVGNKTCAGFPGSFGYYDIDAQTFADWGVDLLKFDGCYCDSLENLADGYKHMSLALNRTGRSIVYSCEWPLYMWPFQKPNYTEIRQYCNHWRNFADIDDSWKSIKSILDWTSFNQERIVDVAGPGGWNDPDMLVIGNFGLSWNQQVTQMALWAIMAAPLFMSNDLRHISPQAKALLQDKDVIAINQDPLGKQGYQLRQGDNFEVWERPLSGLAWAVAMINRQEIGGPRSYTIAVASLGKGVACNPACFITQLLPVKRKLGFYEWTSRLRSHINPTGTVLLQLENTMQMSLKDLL
Chain of Pyruvate kinase (Leishmania mexicana) (Q27686 2-499 E452W): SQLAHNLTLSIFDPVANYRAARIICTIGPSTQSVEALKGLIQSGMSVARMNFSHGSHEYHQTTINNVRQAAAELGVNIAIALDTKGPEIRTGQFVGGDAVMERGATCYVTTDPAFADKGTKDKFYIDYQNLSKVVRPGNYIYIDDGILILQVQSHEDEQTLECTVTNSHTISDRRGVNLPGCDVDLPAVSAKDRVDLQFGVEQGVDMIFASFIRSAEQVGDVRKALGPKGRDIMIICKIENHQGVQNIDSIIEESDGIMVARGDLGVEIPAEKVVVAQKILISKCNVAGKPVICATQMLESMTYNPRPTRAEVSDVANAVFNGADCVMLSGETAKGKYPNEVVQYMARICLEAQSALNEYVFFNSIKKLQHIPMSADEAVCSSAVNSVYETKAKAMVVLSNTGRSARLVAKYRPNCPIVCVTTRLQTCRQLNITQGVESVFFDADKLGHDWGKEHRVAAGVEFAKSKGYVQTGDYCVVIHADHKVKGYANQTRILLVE
Chain of Muscarinic acetylcholine receptor M1 (Rattus norvegicus) (P08482 whole entry, looked up): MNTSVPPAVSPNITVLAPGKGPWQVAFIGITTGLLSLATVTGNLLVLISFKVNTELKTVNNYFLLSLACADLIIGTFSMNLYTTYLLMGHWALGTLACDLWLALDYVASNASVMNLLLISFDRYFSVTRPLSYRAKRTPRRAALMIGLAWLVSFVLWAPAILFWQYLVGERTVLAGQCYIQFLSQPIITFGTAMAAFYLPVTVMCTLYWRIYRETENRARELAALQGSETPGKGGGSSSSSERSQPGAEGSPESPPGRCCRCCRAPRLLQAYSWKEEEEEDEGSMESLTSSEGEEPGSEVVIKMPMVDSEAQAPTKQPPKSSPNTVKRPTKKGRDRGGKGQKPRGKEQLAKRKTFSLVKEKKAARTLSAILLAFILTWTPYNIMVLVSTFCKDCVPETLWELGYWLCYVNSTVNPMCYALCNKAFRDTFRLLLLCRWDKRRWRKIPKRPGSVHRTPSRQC
Chain of Guanine nucleotide-binding protein G(i) subunit alpha-1 (Homo sapiens) (P63096 whole entry, looked up): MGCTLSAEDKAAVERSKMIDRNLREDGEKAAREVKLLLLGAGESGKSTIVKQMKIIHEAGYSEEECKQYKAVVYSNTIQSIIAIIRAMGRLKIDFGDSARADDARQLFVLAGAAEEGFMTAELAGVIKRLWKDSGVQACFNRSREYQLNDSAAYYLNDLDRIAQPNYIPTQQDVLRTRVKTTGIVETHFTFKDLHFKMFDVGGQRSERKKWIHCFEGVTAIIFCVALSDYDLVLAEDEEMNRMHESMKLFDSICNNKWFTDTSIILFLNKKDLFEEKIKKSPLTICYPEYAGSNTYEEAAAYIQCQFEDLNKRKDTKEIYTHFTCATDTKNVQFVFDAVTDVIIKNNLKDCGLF
Chain of 3',5'-cyclic-AMP phosphodiesterase 4B (Homo sapiens) (Q07343 whole entry, looked up): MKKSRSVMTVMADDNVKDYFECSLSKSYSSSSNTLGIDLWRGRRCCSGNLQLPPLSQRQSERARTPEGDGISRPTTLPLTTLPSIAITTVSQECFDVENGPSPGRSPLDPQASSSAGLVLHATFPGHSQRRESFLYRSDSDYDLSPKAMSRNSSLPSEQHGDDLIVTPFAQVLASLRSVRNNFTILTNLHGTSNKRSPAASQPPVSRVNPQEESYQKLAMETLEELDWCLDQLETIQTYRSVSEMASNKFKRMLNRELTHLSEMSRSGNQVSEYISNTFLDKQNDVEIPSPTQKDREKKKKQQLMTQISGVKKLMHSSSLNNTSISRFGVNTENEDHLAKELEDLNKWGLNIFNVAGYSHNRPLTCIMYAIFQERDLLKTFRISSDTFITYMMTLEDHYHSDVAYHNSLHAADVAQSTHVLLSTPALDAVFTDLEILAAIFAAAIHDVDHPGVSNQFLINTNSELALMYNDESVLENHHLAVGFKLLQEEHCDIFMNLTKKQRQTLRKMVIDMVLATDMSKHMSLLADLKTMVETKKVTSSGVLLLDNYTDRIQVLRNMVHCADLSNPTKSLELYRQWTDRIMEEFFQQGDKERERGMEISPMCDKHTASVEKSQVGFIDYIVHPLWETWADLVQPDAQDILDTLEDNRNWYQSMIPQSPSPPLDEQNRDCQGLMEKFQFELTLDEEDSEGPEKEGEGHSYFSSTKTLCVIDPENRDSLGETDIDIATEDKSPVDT
Chain of Alpha-galactosidase (Coffea arabica) (Q42656 whole entry, looked up): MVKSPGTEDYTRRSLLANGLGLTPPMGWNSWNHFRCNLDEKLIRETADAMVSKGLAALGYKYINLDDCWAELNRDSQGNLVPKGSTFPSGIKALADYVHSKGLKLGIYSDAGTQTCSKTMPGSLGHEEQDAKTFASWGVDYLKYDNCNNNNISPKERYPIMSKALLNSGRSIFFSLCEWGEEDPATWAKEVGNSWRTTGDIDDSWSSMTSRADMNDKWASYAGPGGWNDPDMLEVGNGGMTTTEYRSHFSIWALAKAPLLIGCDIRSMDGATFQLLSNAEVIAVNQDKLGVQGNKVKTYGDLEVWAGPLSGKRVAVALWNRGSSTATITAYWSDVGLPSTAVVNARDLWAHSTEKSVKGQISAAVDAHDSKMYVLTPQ
Chain of Glucocorticoid receptor (Homo sapiens) (P04150 whole entry, looked up, the tested form may be a part): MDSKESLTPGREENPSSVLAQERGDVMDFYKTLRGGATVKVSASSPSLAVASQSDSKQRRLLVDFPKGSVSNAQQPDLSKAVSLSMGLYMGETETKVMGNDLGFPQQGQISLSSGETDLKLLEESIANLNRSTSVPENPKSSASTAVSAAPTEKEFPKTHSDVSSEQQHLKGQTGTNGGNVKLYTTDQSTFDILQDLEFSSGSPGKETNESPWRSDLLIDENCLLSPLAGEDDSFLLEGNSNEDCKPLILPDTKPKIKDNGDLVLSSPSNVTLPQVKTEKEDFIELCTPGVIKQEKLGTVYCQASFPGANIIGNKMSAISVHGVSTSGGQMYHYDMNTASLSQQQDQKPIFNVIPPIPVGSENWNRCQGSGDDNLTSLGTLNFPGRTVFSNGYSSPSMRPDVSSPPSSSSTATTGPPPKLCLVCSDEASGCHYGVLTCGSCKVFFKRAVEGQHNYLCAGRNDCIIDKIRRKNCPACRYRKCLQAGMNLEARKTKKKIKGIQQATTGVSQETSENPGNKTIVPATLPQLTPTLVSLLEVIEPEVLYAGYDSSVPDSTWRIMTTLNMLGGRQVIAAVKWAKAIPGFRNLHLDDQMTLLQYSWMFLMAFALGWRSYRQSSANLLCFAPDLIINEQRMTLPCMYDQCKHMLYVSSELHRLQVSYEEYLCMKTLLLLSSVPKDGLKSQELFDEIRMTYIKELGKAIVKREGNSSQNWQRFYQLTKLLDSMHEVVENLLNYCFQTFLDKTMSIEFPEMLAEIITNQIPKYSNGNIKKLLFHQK
Chain of Cytochrome P450 1A2 (Homo sapiens) (P05177 whole entry, looked up): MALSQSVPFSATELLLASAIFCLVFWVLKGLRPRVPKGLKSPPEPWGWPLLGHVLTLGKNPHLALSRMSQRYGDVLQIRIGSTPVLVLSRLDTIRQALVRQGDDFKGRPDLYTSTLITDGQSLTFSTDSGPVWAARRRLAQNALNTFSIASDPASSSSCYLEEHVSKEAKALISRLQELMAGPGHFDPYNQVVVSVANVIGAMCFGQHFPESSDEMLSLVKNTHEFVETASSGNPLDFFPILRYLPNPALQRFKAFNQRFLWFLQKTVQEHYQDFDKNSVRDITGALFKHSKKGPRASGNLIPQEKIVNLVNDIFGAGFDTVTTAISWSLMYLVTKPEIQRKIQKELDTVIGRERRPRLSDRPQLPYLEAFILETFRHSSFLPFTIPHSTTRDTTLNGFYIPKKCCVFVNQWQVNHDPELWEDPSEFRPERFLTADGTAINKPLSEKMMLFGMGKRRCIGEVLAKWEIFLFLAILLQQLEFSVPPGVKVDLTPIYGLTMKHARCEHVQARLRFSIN

Nc1ncnc2c1ncn2[C@@H]1O[C@@H](COP(=O)(O)CP(=O)(O)OP(=O)(O)O)[C@H](O)[C@@H]1O
inactive: activity change, negative = inhibition [1] -0.584% [at 38 µM] | Potency [2] | activity change, negative = inhibition [3] 3.86% [at 38 µM] | activity, negative = inhibition [4] -9.36% [at 38 µM] | Potency [5] > 46 µM | Potency [6] > 46 µM | Potency [7] | outcome [8] | outcome [9] | outcome [10] | Potency [11] | outcome [12] | outcome [13] | outcome [14] | outcome [15] | outcome [16] | outcome [17]

NC(=O)CN1C[C@@H](O)CC1=O
inactive: activity change, negative = inhibition [1] 2.98% [at 38 µM] | Potency [2] | activity change, negative = inhibition [3] 17.8% [at 38 µM] | Potency [5] > 46 µM | Potency [6] > 46 µM | Potency [7] | outcome [8] | outcome [9] | activation [18] 9.85% | outcome [10] | Potency [11] | outcome [12] | outcome [13] | outcome [14] | outcome [15] | outcome [16] | outcome [17]

Oc1ccc2c3c1O[C@@H]1c4[nH]c5c(c4C[C@@]4(O)[C@@H](C2)N(CC2CC2)CC[C@]314)C[C@]1(O)[C@@H]2Cc3ccc(O)c4c3[C@@]1(CCN2CC1CC1)[C@H]5O4
inactive: activity change, negative = inhibition [1] -1.65% [at 38 µM] | activity change, negative = inhibition [3] -8.04% [at 38 µM] | activity, negative = inhibition [4] -12.2% [at 38 µM] | Potency [5] > 46 µM | outcome [8] | outcome [9] | Potency [19] | Potency [20] | outcome [10] | Potency [21] | outcome [12] | outcome [13] | outcome [14] | outcome [15] | outcome [16] | outcome [17]
